Test [1] has as its target Norway rat Vesicular Monoamine Transporter (VMAT2), neurotransmitter transporter, Slc18a2 (gene 25549) (UniProt Q01827). Kind of test: NVS_TR_rVMAT2: NovaScreen (NVS) Transporter Assay for Norway rat Vesicular Monoamine Transporter (VMAT2), neurotransmitter transporter (AID 2283376).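 Also: actives lower the bound radioligand signal below the DMSO level.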 The protocol: NVS_TR_rVMAT2 is a biochemical, single-readout assay that uses extracted gene-proteins from Rat forebrain in a tissue-based cell-free assay. Measurements were taken 1 hour after chemical dosing in a 96-well plate.NVS_TR_rVMAT2 is one of one assay component(s) measured or calculated from the NVS_TR_rVMAT2 assay. It is designed to make measurements of radioligand binding, a form of binding reporter, as detected with scintillation counting signals by Filter-based radiodetection technology.Data from the assay component NVS_TR_rVMAT2 was analyzed into 1 assay endpoint. This assay endpoint, NVS_TR_rVMAT2, was analyzed in the positive analysis fitting direction relative to DMSO as the negative control and baseline of activity. Using a type of binding reporter, loss-of-signal activity can be used to understand changes in the binding as they relate to the gene Slc18a2. Furthermore, this assay endpoint can be referred to as a primary readout, because the performed assay has only produced 1 assay endpoint. To generalize the intended target to other relatable targets, this assay endpoint is annotated to the transporter intended target family, where the subfamily is vesicular transporter.
Binding assays used specific radioligands (tritiated, iodinated) with non-radioactive competitive displacement ligands in agonist or antagonist protocols (as indicated) and various reference compounds and inhibitors to titrate specific binding to receptors and transporters. Most enzyme assays (CYPs, kinases, phosphatases, proteases, HDACs) used recombinant protein and specific substrates (fluorescence mostly, some colorimetric and radioactive) and inhibitors, followed by a biochemical separation of substrate and product. All assays for the biochemical HTS were initially run in duplicate at a single concentration (10 uM for CYP450 assays and 25 uM for all others). […] Each assay was run with positive and negative controls, and concurrent controls on every plate. The follow-up (secondary) screen tested active chemical-pairs in concentration series, as well as a few additional assays not tested in the primary screen, some selected negative inactives, and several cases re-run in the concentration series for confirmatory purposes.

The target of test [2] is Estrogen receptor (Homo sapiens) (UniProt P03372). Kind of test: OT_ERa_GFPERaERE_0480: Odyssey Thera (OT) 8-hour HeLa Transcription Induction Assay for Estrogen Receptor (AID 2283381; active = hit-call score of the fitted dose curve at least 0.9, where 1 is the maximum; inactive = score below 0.9). The method in brief: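 An 8 h HeLa transcription-induction format with a GFP reporter under ERE control, read by fluorescence microscopy; single endpoint fitted positively with DMSO as baseline.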

For test [3] the target is unchanged. As to the kind of experiment: OT_ERa_GFPERaERE_0120: Odyssey Thera (OT) 2-hour HeLa Transcription Induction Assay for Estrogen Receptor (AID 2283382). The method in brief:
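Two-hour compound treatment of HeLa cells preceded microscopy imaging of an inducible fluorescent reporter. Image-based quantification gave one endpoint, analysed for signal increase relative to DMSO controls.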

Test [4] addresses Bile acid receptor (Homo sapiens) (UniProt Q96RI1). Kind of test: OT_FXR_FXRSRC1_1440: Odyssey Thera (OT) 24-hour HEK293T Protein-Complementation Assay for Farnesoid X receptor/SRC-1 Co-activator (AID 2283384). The gist of the method:
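Single endpoint, analysed for increased fluorescence against DMSO controls. HEK293T cells carrying FXR and SRC-1 linked to complementary reporter halves were exposed to chemicals for 24 h before reading.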

Test [5] deals with Retinoic acid receptor RXR-alpha (Homo sapiens) (UniProt P19793). As to the kind of experiment: OT_NURR1_NURR1RXRa_0480: Odyssey Thera (OT) 8-hour HEK293T Protein Complementation Assay for Nurr1/retinoid X receptor (RXR) (AID 2283385). The gist of the method: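 Gain in fluorescent complementation signal over DMSO, measured 8 hours after chemical dosing of human kidney HEK293T cells, indicated enhanced Nurr1–RXRα association.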

Test [6] deals with rat Serotonin Transporter (SERT), Slc6a4 (gene 25553) (UniProt P31652). As to the kind of experiment: NVS_TR_rSERT: NovaScreen (NVS) Transporter Assay for rat Serotonin Transporter (SERT) (AID 2283375). The method in brief: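 Radioligand displacement, filter scintillation readout; rat forebrain membrane prep, 1 h post-dose. Single-conc 25 uM duplicate screen, then concentration-response on actives. Loss of signal vs DMSO baseline.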

Test [7] concerns the target Estrogen receptor beta (Homo sapiens) (UniProt Q92731). Kind of test: OT_ER_ERbERb_1440: Odyssey Thera (OT) 24-hour HEK293T Protein-Complementation Assay for Estrogen Receptor-beta/-beta Homodimer (AID 2283380).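 Also: scored as signal increase over DMSO baseline for both agonists and antagonists.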 The gist of the method:
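HEK293T cells stably expressing ER beta LBD (aa 310-547) homodimer fragment-complementation reporter, dosed 24 h. Cells formaldehyde-fixed, Draq5-stained; gain in nuclear (agonist) or nuclear plus cytoplasmic (antagonist) fluorescence versus DMSO read by laser scanning cytometry.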

Test [8] deals with human Norepinephrine Transporter (NET), SLC6A2 (gene 6530) (UniProt P23975). Kind of test: NVS_TR_hNET: NovaScreen (NVS) Transporter Assay for human Norepinephrine Transporter (NET) (AID 2283377).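 Also: cell-free membrane protein extracted from CHO cells expressing human NET.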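 As to AC50: displacement of radioligand from human NET seen as loss of scintillation signal.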 The method in brief:
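CHO cell extracts expressing the transporter; tritiated or iodinated tracer displaced competitively; filtration plus scintillation readout at 1 h. Single-point duplicates at 25 uM, concentration series for follow-up; activity = signal drop relative to DMSO.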

In test [9] the target is Agonist Androgen Response Element (ARE), AR (gene 367) (UniProt P10275). As to the kind of experiment: OT_AR_ARELUC_AG_1440: Odyssey Thera (OT) 24-hour CHO-K1 Luciferase Assay for Agonist Androgen Response Element (ARE) (AID 2283379). The method in brief: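 Gain-of-signal reporter endpoint: cells (CHO-K1, hamster) are treated 24 h, luciferin/ATP reagent added, and luminescence compared with DMSO baseline.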

Test [10] has as its target human Dopamine Transporter (DAT), SLC6A3 (gene 6531) (UniProt Q01959). Kind of test: NVS_TR_hDAT: NovaScreen (NVS) Transporter Assay for human Dopamine Transporter (DAT) (AID 2283374).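 Also: activity means loss of bound radioligand signal relative to DMSO.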 The gist of the method:
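hDAT membranes + tritiated/iodinated radioligand, competitive displacement; 1 h; filter scintillation readout. Single conc 25 uM (duplicate), then conc-response for actives. DMSO = negative control.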

The text below walks through data of PubChem BioAssay (EPA / NIEHS).

Where “and” joins values, the source holds several entries; their conditions need not be identical. Equal entries are not always repeated. Inconclusive results are not listed. The source holds several records for some structures; these can differ, active in one and inactive in another. Calls of active or inactive are those of the source. The calls were made as follows, unless noted: active = hit-call score of the fitted dose curve at least 0.9, where 1 is the maximum; inconclusive = response in the unintended direction; inactive = score below 0.9.

Retinoic acid receptor RXR-alpha (Homo sapiens), sequence (P19793 whole entry, looked up): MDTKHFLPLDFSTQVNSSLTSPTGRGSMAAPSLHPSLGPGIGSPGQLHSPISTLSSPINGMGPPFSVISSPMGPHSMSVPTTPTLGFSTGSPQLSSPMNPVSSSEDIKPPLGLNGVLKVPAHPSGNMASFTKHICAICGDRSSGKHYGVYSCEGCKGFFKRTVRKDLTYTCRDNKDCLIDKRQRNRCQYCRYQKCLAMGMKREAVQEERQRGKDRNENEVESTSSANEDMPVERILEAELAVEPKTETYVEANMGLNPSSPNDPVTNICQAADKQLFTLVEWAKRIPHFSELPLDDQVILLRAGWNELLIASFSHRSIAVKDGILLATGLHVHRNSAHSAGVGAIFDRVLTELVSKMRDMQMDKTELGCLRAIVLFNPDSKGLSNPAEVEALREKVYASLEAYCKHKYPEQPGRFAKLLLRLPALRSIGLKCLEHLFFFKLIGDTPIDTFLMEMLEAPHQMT
Estrogen receptor beta (Homo sapiens), sequence (Q92731 whole entry, looked up, the tested form may be a part): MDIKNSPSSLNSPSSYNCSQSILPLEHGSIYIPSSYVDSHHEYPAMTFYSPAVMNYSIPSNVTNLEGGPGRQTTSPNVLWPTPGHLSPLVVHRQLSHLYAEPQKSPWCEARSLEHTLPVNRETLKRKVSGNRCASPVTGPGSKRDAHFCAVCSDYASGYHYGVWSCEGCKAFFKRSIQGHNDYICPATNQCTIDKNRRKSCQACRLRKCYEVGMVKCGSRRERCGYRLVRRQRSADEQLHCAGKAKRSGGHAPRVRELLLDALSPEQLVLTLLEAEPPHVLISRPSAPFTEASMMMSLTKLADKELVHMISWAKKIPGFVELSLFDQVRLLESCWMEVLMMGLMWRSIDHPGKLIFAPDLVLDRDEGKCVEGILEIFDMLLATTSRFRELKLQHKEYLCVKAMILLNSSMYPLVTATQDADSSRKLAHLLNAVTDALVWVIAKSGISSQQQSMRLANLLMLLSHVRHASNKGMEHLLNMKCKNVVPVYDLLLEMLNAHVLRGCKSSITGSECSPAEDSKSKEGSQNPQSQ
Norway rat Vesicular Monoamine Transporter (VMAT2), neurotransmitter transporter, Slc18a2 (gene 25549), sequence (Q01827 whole entry, looked up): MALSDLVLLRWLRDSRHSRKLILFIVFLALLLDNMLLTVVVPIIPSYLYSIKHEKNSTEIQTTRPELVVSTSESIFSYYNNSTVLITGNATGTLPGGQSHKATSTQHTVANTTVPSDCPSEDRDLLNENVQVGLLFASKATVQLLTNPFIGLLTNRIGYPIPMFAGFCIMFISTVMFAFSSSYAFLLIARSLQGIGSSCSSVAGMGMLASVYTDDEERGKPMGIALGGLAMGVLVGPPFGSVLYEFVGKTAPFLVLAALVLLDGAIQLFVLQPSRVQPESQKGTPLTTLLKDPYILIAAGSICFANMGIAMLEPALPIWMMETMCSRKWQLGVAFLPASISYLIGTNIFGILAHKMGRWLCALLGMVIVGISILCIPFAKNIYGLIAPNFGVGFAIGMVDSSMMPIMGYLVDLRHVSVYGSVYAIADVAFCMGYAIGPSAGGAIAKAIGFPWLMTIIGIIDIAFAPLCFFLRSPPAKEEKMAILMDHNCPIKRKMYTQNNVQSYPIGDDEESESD
Estrogen receptor (Homo sapiens), sequence (P03372 whole entry, looked up): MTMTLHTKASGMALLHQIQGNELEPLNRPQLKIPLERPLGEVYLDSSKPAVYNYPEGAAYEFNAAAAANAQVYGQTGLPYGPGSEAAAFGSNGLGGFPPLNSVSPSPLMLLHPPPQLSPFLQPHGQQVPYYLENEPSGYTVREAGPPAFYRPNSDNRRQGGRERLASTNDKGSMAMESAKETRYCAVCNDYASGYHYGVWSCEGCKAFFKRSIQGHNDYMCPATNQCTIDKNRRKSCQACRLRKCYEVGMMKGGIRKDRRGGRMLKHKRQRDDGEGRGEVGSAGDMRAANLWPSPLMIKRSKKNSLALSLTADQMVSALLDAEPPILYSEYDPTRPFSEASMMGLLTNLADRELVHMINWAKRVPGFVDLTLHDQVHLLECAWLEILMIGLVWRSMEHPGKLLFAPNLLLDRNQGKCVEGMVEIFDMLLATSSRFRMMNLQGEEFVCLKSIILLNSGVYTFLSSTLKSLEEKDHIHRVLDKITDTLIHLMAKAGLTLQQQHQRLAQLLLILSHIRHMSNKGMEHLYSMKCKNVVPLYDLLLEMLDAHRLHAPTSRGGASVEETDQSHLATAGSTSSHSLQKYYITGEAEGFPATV
human Dopamine Transporter (DAT), SLC6A3 (gene 6531), sequence (Q01959 whole entry, looked up): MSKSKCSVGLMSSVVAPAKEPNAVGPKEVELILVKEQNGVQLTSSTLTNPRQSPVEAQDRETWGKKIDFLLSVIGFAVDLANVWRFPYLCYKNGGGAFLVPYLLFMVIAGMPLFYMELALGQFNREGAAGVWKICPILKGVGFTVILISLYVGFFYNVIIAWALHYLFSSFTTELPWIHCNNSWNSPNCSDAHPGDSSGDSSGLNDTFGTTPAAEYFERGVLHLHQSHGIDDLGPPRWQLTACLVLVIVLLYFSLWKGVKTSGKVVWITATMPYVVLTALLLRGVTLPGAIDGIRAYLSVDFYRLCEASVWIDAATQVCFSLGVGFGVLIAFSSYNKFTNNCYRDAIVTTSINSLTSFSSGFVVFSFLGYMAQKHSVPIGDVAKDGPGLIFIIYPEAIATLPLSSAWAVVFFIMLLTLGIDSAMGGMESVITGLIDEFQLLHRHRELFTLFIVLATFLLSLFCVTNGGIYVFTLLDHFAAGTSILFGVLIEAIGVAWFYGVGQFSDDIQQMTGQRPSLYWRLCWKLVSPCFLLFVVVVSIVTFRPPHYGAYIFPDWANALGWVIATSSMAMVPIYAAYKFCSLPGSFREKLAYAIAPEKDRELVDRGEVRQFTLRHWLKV
human Norepinephrine Transporter (NET), SLC6A2 (gene 6530), sequence (P23975 whole entry, looked up): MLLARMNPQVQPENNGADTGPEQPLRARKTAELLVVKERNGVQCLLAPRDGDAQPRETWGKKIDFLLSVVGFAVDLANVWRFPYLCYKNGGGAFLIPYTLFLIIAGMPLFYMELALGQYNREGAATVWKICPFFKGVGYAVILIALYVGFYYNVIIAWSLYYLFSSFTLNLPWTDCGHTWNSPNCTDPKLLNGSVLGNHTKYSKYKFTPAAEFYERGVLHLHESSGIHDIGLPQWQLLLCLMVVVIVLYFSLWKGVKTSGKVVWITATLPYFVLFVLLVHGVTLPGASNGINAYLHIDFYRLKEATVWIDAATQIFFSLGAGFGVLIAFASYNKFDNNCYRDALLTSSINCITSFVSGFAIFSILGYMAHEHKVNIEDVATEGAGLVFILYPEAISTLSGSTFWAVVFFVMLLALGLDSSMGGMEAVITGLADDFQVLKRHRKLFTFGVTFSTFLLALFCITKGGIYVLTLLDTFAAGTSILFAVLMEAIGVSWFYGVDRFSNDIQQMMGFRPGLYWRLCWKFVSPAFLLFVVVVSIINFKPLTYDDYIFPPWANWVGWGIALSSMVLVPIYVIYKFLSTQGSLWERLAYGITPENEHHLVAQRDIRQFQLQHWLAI
rat Serotonin Transporter (SERT), Slc6a4 (gene 25553), sequence (P31652 whole entry, looked up): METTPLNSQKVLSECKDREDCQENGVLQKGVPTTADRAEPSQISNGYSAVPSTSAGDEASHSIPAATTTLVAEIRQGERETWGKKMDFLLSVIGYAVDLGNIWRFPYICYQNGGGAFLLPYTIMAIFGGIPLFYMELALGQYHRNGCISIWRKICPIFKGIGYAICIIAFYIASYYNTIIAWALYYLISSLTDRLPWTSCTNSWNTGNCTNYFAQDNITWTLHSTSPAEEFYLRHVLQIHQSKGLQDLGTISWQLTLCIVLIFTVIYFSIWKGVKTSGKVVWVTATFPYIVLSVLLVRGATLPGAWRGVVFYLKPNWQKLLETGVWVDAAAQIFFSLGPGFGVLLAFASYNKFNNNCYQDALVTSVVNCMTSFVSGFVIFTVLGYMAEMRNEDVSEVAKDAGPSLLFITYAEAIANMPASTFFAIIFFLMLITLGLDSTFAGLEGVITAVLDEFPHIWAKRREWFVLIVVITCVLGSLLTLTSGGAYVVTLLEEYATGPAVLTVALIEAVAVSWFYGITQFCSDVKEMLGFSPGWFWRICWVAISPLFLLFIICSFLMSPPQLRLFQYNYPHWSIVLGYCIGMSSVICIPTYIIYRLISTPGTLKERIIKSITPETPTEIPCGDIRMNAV
Bile acid receptor (Homo sapiens), sequence (Q96RI1 whole entry, looked up): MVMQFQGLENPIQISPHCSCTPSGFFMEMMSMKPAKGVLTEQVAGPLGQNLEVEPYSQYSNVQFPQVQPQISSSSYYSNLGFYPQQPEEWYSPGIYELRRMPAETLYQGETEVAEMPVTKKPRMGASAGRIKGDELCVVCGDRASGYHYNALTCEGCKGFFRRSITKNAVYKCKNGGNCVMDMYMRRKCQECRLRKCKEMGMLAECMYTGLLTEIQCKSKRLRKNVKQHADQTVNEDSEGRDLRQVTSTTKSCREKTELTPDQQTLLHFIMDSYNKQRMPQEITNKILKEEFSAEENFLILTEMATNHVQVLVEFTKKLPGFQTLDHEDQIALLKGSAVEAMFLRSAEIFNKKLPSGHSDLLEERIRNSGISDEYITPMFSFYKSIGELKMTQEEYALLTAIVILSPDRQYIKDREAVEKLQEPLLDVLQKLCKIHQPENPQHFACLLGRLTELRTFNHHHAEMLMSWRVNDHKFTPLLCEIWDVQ

As for `CCOC(=O)C(Cl)Cc1cc(-n2nc(C)n(C(F)F)c2=O)c(F)cc1Cl` (configuration not stated), the compound was called inactive in test [1], in test [2], in test [3], in test [4] and in [5]. In [5], the AC50 (commonly the midpoint of the concentration-response curve, whichever way the signal moves) is 12.7 µM (active).

For the compound `COc1nc(NC(C)C)nc(NC(C)C)n1`, the outcome in test [6], in [7], in [2] and in test [3] was inactive.

Turning to `Oc1ccccc1-c1ccccc1`, in test [8], the AC50 was 15 µM (active). Further, the outcome in test [7], in [2], in [3] and in test [5] was inactive.

On to `O=C(Nc1ccccc1)Nc1ccnc(Cl)c1`, for which the result in test [6], in test [9], in test [2], in test [3] and in test [4] was inactive. Moreover, the AC50 in test [1] was 6.12 µM (active).

In the case of `CO/C=C(/C(=O)OC)c1ccccc1Oc1cc(Oc2ccccc2C#N)ncn1`, the result in test [10], in test [9], in [7], in test [2], in test [3] and in [5] was inactive.

Take `CON(C)C(=O)Nc1ccc(Cl)c(Cl)c1`: the AC50 was 13.4 µM (active) in test [10] and 25 µM (active) in test [8]. For the same compound, the compound was called inactive in test [8], in [2], in test [3] and in test [5].

As for `CCCCOC(=O)c1ccccc1C(=O)OCCCC`, the call in test [10] and in test [5] was inactive. The AC50 is 33.4 µM (active) and 37.5 µM (active) and 31.9 µM (active) in [7]; 34.7 µM (active) and 31.9 µM (active) and 23.8 µM (active) in test [2]; 30.6 µM (active) and 20.8 µM (active) and 24.9 µM (active) in [3].

For `CC1COC(Cn2cncn2)(c2ccc(Oc3ccc(Cl)cc3)cc2Cl)O1` (configuration not stated), the AC50 is 2.93 µM (active) in test [10], 12 µM (active) in test [8] and 11.4 µM (active) in [5]. The compound was classed as inactive in [1], in test [7], in test [2] and in [3].

On to `COC(=O)C(C)Oc1ccc(Oc2ccc(Cl)cc2Cl)cc1` (configuration not stated), for which, in test [10], the AC50 was 14.2 µM (active). In addition, the compound was called inactive in [10], in test [7], in test [4] and in test [5].

On to `Cc1cc(Cl)ccc1OCC(=O)O`, for which the compound was called inactive in test [6], in test [9], in test [2], in test [3] and in test [5]. Moreover, the AC50 in [9] was 24 µM (active).

Take `C=CCC1=C(C)[C@@H](OC(=O)[C@@H]2[C@@H](C=C(C)C)C2(C)C)CC1=O`: the AC50 in test [10] is 18.6 µM (active); in [4], 50 µM (active); in test [5], 31.5 µM (active). Moreover, the compound was called inactive in test [2], in test [3] and in test [5].

As for `CCc1nn(C)c(C(=O)NCc2ccc(C(C)(C)C)cc2)c1Cl`, the AC50 in test [10] is 6.22 µM (active). In addition, the call in [7], in test [2] and in test [3] was inactive.

On to `Cc1c(F)c(F)c(COC(=O)C2C(/C=C(\Cl)C(F)(F)F)C2(C)C)c(F)c1F` (configuration not stated), for which, in test [10], the AC50 is 8.33 µM (active). For the same compound, the compound was classed as inactive in test [7], in test [2], in test [3], in test [4] and in [5].

`Fc1ccc(Oc2ccnc3cc(Cl)cc(Cl)c23)cc1`: the AC50 is 9.77 µM (active) in test [10], 29.1 µM (active) in test [4] and 28.3 µM (active) in test [5]. Further, the outcome in test [7], in test [2], in [3] and in [5] was inactive.

Take `C#CCOS(=O)OC1CCCCC1Oc1ccc(C(C)(C)C)cc1` (configuration not stated): the AC50 in test [10] was 9.17 µM (active); in test [4], 31.1 µM (active); in test [5] it was 39.4 µM (active). The result in [7], in test [2], in [3] and in test [5] was inactive.

Regarding `CCCCNC(=O)OCC#CI`, the AC50 in test [1] is 1.59 µM (active) and 4.96 µM (active); in test [8], 9.04 µM (active) and 9.55 µM (active); in test [2], 86.8 µM (active); in test [3] it was 12.1 µM (active); in test [5], 11.4 µM (active). Moreover, the compound was called inactive in test [7].

For `COc1nc(C)nc(NC(=O)NS(=O)(=O)c2ccccc2CCC(F)(F)F)n1`, the call in test [6] was inactive.

As for `C=CCC1=C(C)C(OC(=O)C2C(C=C(C)C)C2(C)C)CC1=O` (configuration not stated), the AC50 in test [10] is 7.76 µM (active) and 487 nM (active) and 23.7 µM (active); in test [4] it was 75 µM (active); in test [5] it was 31.2 µM (active) and 33.1 µM (active). Moreover, the result in test [10], in test [8], in test [2], in test [3] and in [5] was inactive.

Take `OC(c1ccc(Cl)cc1)(c1cncnc1)c1ccccc1Cl` (configuration not stated): the AC50 is 0.944 µM (active) in [10] and 12.1 µM (active) in test [2]. In addition, the result in [7] and in [3] was inactive.

As for `N#CC(CCc1ccc(Cl)cc1)(Cn1cncn1)c1ccccc1` (configuration not stated), the AC50 in [10] is 7.06 µM (active). The call in [9], in test [7], in test [2] and in test [3] was inactive.

As for `CCCCNC(=O)n1c(NC(=O)OC)nc2ccccc21`, the call in test [9], in test [7], in [2], in test [3] and in [4] was inactive.

Turning to `CC1=C(C(=O)Nc2ccccc2)SCCO1`, the AC50 in [10] is 9.69 µM (active); in test [8], 11.6 µM (active). For the same compound, the call in test [9], in [7], in test [2], in [3], in [4] and in test [5] was inactive.

As for `CCOc1cc(Oc2ccc(C(F)(F)F)cc2Cl)ccc1[N+](=O)[O-]`, the half-maximal activity concentration (AC50) in test [10] was 6.37 µM (active). Moreover, the result in [7], in test [2], in [3] and in test [4] was inactive.

Consider `CN(C)C(=S)SSC(=S)N(C)C`, for which the compound was called inactive in [9] and in test [7]. The AC50 in test [2] is 83.4 µM (active); in test [3], 90.7 µM (active).
